Drawing on PubChem BioAssay, this text covers composite z-score and z-score for five molecules.

A short description of experiment [1]: compounds binding Alexa647 anti-His antibody – biochemical, small-molecule microarray, 635 nm fluorescence, artefact control for SMM control protein annotation, primary screen (AID 1128).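 Note: score merges feature fluorescence with signal-to-noise for each printed compound spot.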 Particulars: higher = more signal.
For experiment [2], the system named is Human papillomavirus type 1a E7 protein (residues 1-88). Put plainly: HPV1a E7 small-molecule binders, primary screen, biochemical, small-molecule microarray, residues 1-88, 635 nm (AID 1129). The settings on record: small-molecule microarray binding, fluorescence 635 nm; higher = more signal.
Experiment [3] has as its target Focal adhesion kinase 1 (Homo sapiens) (UniProt Q05397). Put plainly: PTK2 protein binding on printed compound slides – biochemical, small-molecule microarray, 635/667 nm fluorescence, BSA, DTT, primary screen (AID 1130).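 Note: composite of spot emission at 667 nm and signal to noise over triplicate slides.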 The settings on record: 635 nm fluorescence, higher = more signal.
The test system of experiment [4] is Fibrinogen (Alexa647-labelled). Put plainly: Alexa647-fibrinogen binding to printed small molecules – biochemical, small-molecule microarray, 635/667 nm fluorescence, artefact control for SMM control-protein annotation, profiling panel (AID 1131).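 Note: z-score merges 667 nm fluorescence with per-spot signal-to-noise over triplicate slides.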 Particulars: fibrinogen-A647 binding fluorescence, higher = more signal.
Experiment [5] addresses Follistatin (Homo sapiens) (UniProt P19883). Put plainly: FST protein binding to printed compounds – biochemical, small-molecule microarray, 635/667 nm fluorescence, primary screen (AID 1132). Particulars: 635 nm fluorescence, higher = more signal.
In experiment [6] the target is Fibroblast growth factor 2 (Homo sapiens) (UniProt P09038). Put plainly: basic fibroblast growth factor binding to printed compounds – biochemical, small-molecule microarray, 635/667 nm fluorescence, primary screen (AID 1133). The settings on record: FGF2, fluorescence 635/667, higher = more signal.
Sequence of Fibroblast growth factor 2 (Homo sapiens) (P09038 whole entry, looked up): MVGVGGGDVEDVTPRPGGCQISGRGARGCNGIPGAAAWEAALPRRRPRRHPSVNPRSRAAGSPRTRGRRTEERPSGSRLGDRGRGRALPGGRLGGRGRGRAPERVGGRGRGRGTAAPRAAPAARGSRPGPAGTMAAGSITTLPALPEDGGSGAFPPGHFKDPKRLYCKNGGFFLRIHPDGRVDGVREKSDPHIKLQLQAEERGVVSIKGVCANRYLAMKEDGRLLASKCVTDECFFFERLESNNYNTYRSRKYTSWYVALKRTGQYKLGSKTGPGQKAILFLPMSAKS
Experiment [7] is described as follows: JC-1 mitochondrial potential readout, lung cancer cells – cell-based, A549, JC-1 fluorescence, basal, 24 h, 100 nL, profiling panel (AID 1138).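 Note: A549 lung adenocarcinoma cells under basal conditions with no added stimulus; test concentration not given here.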 The settings on record: higher = more signal.
In another experiment the test system is Lefty1. Put plainly: Lefty1 protein binding to printed compounds – biochemical, small-molecule microarray, 635/667 nm fluorescence, primary screen (AID 1139). Particulars: fluorescence 635/667, higher = more signal.
The subject of experiment [8] is wheat germ agglutinin (Triticum aestivum), Alexa647-labelled. Put plainly: Alexa647-WGA lectin binding to printed small molecules – biochemical, small-molecule microarray, 635/667 nm fluorescence, artefact control for SMM control-protein annotation, profiling panel (AID 1140).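 Note: score merges 667 nm feature emission with signal to noise over triplicate slides.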 The settings on record: WGA-A647 binding, 635 nm fluorescence, higher = more signal.
In experiment [9] the target is Luciferin 4-monooxygenase (Photinus pyralis) (UniProt P08659). Put plainly: inhibition of purified Photinus pyralis luciferase – biochemical, luminescence, purified enzyme, 2006 set, primary screen (AID 1141).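 Note: cell-free assay with purified firefly luciferase at 100 ng per well in PBS; test concentration not given here.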 Particulars: purified firefly luciferase, SteadyGlo luminescence, 30 min; higher = more signal, called active from +8 up or from −8 down.
Sequence of Luciferin 4-monooxygenase (Photinus pyralis) (P08659 whole entry, looked up): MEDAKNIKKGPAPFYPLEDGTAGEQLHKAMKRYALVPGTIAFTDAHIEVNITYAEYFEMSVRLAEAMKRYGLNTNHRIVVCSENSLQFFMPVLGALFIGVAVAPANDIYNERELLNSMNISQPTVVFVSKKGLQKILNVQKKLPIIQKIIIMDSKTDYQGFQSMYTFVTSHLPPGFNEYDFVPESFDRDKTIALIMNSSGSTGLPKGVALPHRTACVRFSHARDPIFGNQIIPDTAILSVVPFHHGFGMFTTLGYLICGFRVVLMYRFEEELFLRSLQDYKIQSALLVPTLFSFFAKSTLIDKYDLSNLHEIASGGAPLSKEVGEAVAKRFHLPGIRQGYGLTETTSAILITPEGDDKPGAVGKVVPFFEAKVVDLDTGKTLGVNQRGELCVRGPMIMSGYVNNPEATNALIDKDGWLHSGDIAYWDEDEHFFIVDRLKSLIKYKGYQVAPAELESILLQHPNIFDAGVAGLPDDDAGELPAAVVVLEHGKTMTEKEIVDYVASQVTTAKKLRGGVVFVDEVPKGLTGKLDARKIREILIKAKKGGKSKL
The subject of experiment [10] is Wnt5a (protein binding on small-molecule microarray). Put plainly: small molecules binding Wnt5a protein – biophysical, small-molecule microarray, 635/667 nm fluorescence, primary screen (AID 1142).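 Note: fluorescence read at 667 nm with signal to noise per printed feature.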 Particulars: 635 nm fluorescence, higher = more signal.
Experiment [11] is described as follows: ATP-based viability of Huh7 replicon cells – cell-based, CellTiter-Glo luminescence, basal, 48 h, cytotoxicity control for HCV replication inhibitor project, primary screen (AID 1143).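 Note: Huh7 hepatoma cells carrying a hepatitis C replication reporter with no stimulus; test concentration not given here.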 The settings on record: higher = more signal, called active from +8 up or from −8 down.
Experiment [12] in a line: Pseudomonas biofilm growth suppression – PAO1 strain, BacTiter-Glo luminescence, LB-PBS, primary screen (AID 1144). Particulars: P. aeruginosa PAO1 biofilm, 12 h, higher = more signal.
Experiment [13] can be described thus: basal CRE-LacZ reporter activity in PC12 – cell-based, unstimulated, primary screen (AID 1145). Particulars: no forskolin, luminescence, 4.5 h, higher = more signal, called active from +8 up or from −8 down.
Experiment [14] is described as follows: forskolin-driven CRE-LacZ activity in PC12 – cell-based, CRE-LacZ reporter, forskolin-stimulated, primary screen (AID 1146).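 Note: PC12 cells with 6xCRE LacZ reporter stimulated by forskolin 10 µM; beta-galactosidase reporter signal reflecting CREB driven transcription.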 Particulars: luminescence, 4.5 h, higher = more signal, called active from +8 up or from −8 down.
Experiment [15] has as its target Streptavidin (Streptomyces avidinii) (UniProt P22629). Put plainly: compounds binding control protein streptavidin – biophysical, small-molecule microarray, 635/667 nm fluorescence, artefact control for SMM compound annotation, primary screen (AID 1147).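 Note: signal reflects streptavidin binding to arrayed compounds as a control protein.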 The settings on record: higher = more signal.
The nature of experiment [16]: probe aInhba binding on compound microarray – biochemical, small-molecule microarray, 635/667 nm fluorescence, primary screen (AID 1148).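 Note: score merges 667nm spot fluorescence with signal-to-noise for antibody binding to printed compounds.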 The settings on record: higher = more signal.
In experiment [17] the target is Torsin-1A (Homo sapiens) (UniProt O14656). Put plainly: TOR1A wild-type binding on microarray – cell lysate, small-molecule microarray, lysate, 635/667 nm, primary screen (AID 1149). Particulars: COS7 hTOR1A-WT lysate, 635 nm fluorescence, higher = more signal.
Sequence of Torsin-1A (Homo sapiens) (O14656 whole entry, looked up): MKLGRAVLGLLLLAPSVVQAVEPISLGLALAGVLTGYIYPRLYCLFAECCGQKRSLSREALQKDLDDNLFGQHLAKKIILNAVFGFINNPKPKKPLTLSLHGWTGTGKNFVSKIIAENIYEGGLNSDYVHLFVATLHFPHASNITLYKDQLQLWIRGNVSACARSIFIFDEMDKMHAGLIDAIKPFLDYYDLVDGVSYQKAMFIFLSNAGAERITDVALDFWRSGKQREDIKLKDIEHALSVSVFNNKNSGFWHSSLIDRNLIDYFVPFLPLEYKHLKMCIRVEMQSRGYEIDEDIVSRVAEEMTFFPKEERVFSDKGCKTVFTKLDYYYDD
Experiment [18] has the same target. Put plainly: torsin A mutant lysate binding on microarrays – cell lysate, small-molecule microarray, COS7 lysate, 635/667 nm fluorescence, primary screen (AID 1150).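 Note: score pools 667 nm emission and signal to noise measuring lysate protein binding.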 The settings on record: COS7 hTOR1A mutant lysate, 635 nm fluorescence, higher = more signal.
The test system of experiment [19] is Sonic hedgehog protein (Shh). Put plainly: Sonic hedgehog microarray binding compounds – biochemical, small-molecule microarray, 635/667 nm fluorescence, primary screen (AID 1151).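 Note: Shh protein binding to compounds spotted on small-molecule microarray slides; score combines spot fluorescence intensity with signal-to-noise across triplicate slides.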 The settings on record: 635 nm fluorescence, higher = more signal.

SMILES strings stand for the structures. Activity calls are given as the source filed them. Unless noted, the rule behind the calls is not given here.

Sequence of Streptavidin (Streptomyces avidinii) (P22629 whole entry, looked up): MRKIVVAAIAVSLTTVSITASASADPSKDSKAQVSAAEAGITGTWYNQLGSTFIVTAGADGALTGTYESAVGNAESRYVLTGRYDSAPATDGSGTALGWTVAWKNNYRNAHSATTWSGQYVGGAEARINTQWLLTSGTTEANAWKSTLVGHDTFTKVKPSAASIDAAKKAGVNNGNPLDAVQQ
Sequence of Follistatin (Homo sapiens) (P19883 whole entry, looked up): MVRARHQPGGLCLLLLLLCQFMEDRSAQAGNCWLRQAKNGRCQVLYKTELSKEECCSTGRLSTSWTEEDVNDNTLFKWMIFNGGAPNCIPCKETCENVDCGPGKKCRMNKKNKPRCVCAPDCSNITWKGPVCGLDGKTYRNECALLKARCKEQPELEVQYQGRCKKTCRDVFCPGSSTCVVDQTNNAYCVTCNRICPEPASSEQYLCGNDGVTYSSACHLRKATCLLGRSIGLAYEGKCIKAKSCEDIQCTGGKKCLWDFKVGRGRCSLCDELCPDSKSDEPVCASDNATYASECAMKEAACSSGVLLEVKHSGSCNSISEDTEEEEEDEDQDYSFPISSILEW
Sequence of Focal adhesion kinase 1 (Homo sapiens) (Q05397 whole entry, looked up): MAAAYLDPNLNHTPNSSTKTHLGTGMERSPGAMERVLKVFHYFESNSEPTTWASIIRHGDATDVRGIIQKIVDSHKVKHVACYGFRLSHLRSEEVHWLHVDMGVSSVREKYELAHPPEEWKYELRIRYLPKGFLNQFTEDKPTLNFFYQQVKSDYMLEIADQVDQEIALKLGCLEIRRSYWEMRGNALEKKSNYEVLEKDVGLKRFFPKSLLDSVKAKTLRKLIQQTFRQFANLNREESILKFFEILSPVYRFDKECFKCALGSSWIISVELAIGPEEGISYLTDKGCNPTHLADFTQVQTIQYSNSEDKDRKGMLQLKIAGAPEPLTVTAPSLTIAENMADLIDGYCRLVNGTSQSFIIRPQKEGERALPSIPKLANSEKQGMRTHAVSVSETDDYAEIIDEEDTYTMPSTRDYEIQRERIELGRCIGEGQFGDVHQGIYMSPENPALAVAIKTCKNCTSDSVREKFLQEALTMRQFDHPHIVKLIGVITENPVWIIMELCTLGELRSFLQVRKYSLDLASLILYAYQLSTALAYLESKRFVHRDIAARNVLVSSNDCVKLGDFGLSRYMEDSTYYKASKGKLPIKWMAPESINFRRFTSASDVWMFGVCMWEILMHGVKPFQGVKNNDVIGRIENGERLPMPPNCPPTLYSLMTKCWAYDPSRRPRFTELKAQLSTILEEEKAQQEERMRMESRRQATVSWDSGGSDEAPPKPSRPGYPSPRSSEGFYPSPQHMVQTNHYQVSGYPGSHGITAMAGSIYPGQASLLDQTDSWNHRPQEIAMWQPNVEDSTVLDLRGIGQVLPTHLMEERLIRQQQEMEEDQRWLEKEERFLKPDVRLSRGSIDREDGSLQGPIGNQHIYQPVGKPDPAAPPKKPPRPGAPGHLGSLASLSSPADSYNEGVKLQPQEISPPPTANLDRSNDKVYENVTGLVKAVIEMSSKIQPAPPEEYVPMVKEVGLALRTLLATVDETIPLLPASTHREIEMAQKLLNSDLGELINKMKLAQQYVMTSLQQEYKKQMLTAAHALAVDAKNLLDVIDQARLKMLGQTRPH

On to `COC(=O)[C@@]1(Cc2ccc(F)cc2)[C@H]2c3cc(C(=O)N4CCCC4)n(CCF)c3C[C@H]2CN1C(=O)c1ccccc1`, for which the composite z-score in experiment [1] is 2.82; in [2], 1.2; in experiment [3] it was 1.67; in experiment [4], 0.642; in experiment [5], 0.088; in [6], -0.299. In addition, the composite z-score was -0.427 in the experiment with Lefty1; 1.4 in experiment [8]; 1.5 in experiment [10]; 1.99 in [15]; 1.66 in experiment [16]; 0.103 with Torsin-1A (Homo sapiens) [17]. Besides, the figures for the composite z-score (with Torsin-1A (Homo sapiens) [18]; in experiment [19]) were 1.07 and -0.462, respectively. Moreover, the z-score in experiment [7] was 0.0101; in [9], 0.125 (inactive); in [11], -2.28 (inactive); in [12], -0.603 (inactive); in [13] it was 0.952 (inactive); in experiment [14], 1.33 (inactive).

For `COc1ccc([Si](C)(C)[C@@H]2[C@@H](CCO)O[C@]3(C(=O)N(Cc4cccc(N5C(=O)c6ccccc6Oc6ccccc65)c4)c4ccccc43)[C@H]2C)cc1`, the composite z-score in [1] is 0.106; in experiment [2] it was 0.502; in [3], 0.121; in experiment [4] it was -0.0703; in [5], -0.672; in [6], -0.559. Also, the composite z-score was 0.135 in the experiment on Lefty1; 0.413 in experiment [8]; -0.193 in [10]; -0.313 in [15]; -0.251 in [16]; -0.133 in the experiment with Torsin-1A (Homo sapiens) [17]. The figures for the composite z-score (in the experiment with Torsin-1A (Homo sapiens) [18]; in experiment [19]) were -0.548 and -0.264, respectively. In addition, the z-score in experiment [7] was -0.368; in [9] it was -1.26 (inactive); in experiment [11] it was -5.77 (inactive); in [12] it was -1.34 (inactive); in [13], 6.17 (inactive); in experiment [14], 0.291 (inactive).

`Cc1c(NC(=O)/C(C#N)=C/C=C/c2ccccc2[N+](=O)[O-])c(=O)n(-c2ccccc2)n1C`: the composite z-score in [1] is 0.526; in experiment [2], 0.876; in [3] it was 1.01; in experiment [4] it was 0.867; in experiment [5] it was 0.771; in experiment [6], 0.334. For the same molecule, the composite z-score is 0.557 in the experiment with Lefty1; 0.154 in experiment [8]; -0.145 in experiment [10]; 0.293 in experiment [15]; -0.176 in experiment [16]; 0.185 with Torsin-1A (Homo sapiens) [17]. The composite z-score with Torsin-1A (Homo sapiens) [18] is 0.331; in experiment [19], 0.844. Also, the z-score is 0.511 in experiment [7]; -4.64 (inactive) in experiment [9]; -3.01 (inactive) in experiment [11]; 0.365 (inactive) in [12]; -0.0243 (inactive) in experiment [13]; 25.4 (active) in [14].

On to `C=C(C(=O)CC[C@H](OC(C)=O)c1cccc(OCCO)c1)C(C)C`, for which the composite z-score in [1] is -0.734; in experiment [2], -1.35; in [3], -0.311; in experiment [4], -0.0681; in experiment [5], -0.791; in experiment [6] it was -0.883. Besides, the composite z-score in the experiment on Lefty1 is -0.638; in [8], 0.335; in [10], -0.161; in experiment [15], -0.608; in experiment [16], -0.0719; with Torsin-1A (Homo sapiens) [17] it was -0.34. The composite z-score is -0.241 with Torsin-1A (Homo sapiens) [18] and 0.144 in experiment [19]. The z-score in experiment [7] is -0.6; in experiment [9], -0.0654 (inactive); in experiment [11], -3.05 (inactive); in experiment [12] it was -0.0576 (inactive); in [13], 0.798 (inactive); in experiment [14], 1.04 (inactive).

With `O=C1O[C@@H](c2ccccc2)[C@@H](c2ccccc2)N2[C@@H](c3ccc(O)cc3)[C@]3(C(=O)Nc4ccc(C#CC5=CCCCC5)cc43)[C@@H](C(=O)N3CCN(c4ncccn4)CC3)[C@H]12`, the composite z-score in experiment [1] stood at 0.567; in experiment [2], 1.19; in experiment [3], 1.24; in experiment [4] it was 0.811; in experiment [5], 1.22; in [6], 1.1. For the same molecule, the composite z-score in the experiment with Lefty1 was determined as 0.68; in experiment [8] it was 0.262; in experiment [10], 0.326; in experiment [15], 0.448; in [16], 0.0633; in the experiment with Torsin-1A (Homo sapiens) [17], 0.6. In addition, the composite z-score in the experiment with Torsin-1A (Homo sapiens) [18] was 0.836; in experiment [19], 1.21. The z-score in experiment [7] is -0.367; in [9], 0.745 (inactive); in [11], -3.76 (inactive); in [12], -1.07 (inactive); in [13], -1.14 (inactive); in experiment [14] it was -0.286 (inactive).
